# Assay results from the supplement of paper PMC9794691.
# Key:
# H1975 [1] = test: area under confluence curve of compound monotherapy; compare to DMSO control AUC of the same experiment (AUC (confluence x time, arbitrary))
# Procedure, shortened: (§1)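 Adenocarcinoma lines were grown in RPMI 1640 with 10% FBS at 37 °C and 5% CO2, seeded at 20,000–30,000 cells/well in 48-well plates, and treated the next day with test compound alone at one dose: 1 uM or the highest dose giving <50% parental inhibition. Every 3–4 days the wells were washed with PBS and the drug was refreshed, and medium was drug-free from the DTP stage (10–21 days). IncuCyte tracked confluence until wells given only an EGFR inhibitor regrew. Area under the confluence curve was calculated in Prism, taking the median of triplicates where run, and set beside the vehicle value from the same experiment.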
# HCC2279 [2] = test: as above
# Procedure, shortened: as §1
# HCC2935 [3] = test: as above
# Procedure, shortened: as §1
# HCC4006 [4] = test: as above
# Procedure, shortened: as §1
# HCC827 [5] = test: as above
# Procedure, shortened: as §1
# II-18 [6] = test: as above
# Procedure, shortened: as §1
# H1975 [7] = test: area under confluence curve of osimertinib + compound combination regimen (DTP regrowth); compare to osimertinib-only DTP control AUC of the same experiment (AUC (confluence x time, arbitrary)); conditions: test compound dose 1000 nM, DMSO control AUC in same experiment: 14522
# Procedure, shortened: (§2)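 EGFR-mutant NSCLC lines went into 48-well plates at 20,000–30,000 cells/well in RPMI 1640 with 10% FBS and were kept at 37 °C, 5% CO2. Cells got either the EGFR inhibitor plus a fixed-dose test compound from the start through the persister stage (10–21 days) and then drug-free medium, or the inhibitor alone followed by the test compound. Medium was changed every 3–4 days until wells given only the inhibitor regrew to confluence. The endpoint was the area under the IncuCyte confluence–time curve, calculated in Prism and reported as the median of triplicates where available.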
# HCC2279 [8] = test: as above; conditions: test compound dose 1000 nM, DMSO control AUC in same experiment: 29252
# Procedure, shortened: as §2
# HCC2935 [9] = test: as above; conditions: test compound dose 1000 nM, DMSO control AUC in same experiment: 11459
# Procedure, shortened: as §2
# HCC4006 [10] = test: as above; conditions: test compound dose 1000 nM, DMSO control AUC in same experiment: 16794
# Procedure, shortened: as §2
# HCC827 [11] = test: as above; conditions: test compound dose 1000 nM, DMSO control AUC in same experiment: 43928
# Procedure, shortened: as §2
# II-18 [12] = test: as above; conditions: test compound dose 1000 nM, DMSO control AUC in same experiment: 23373
# Procedure, shortened: as §2
smiles,measurement,setting,value
C[C@@H](Nc1cc(F)cc(F)c1)c1cc(C(=O)N(C)C)cc2c(=O)cc(N3CCOCC3)oc12,area under confluence curve,"H1975 [1]; 1000 nM, DMSO control AUC in same experiment: 20657",18600
same,area under confluence curve,"HCC2279 [2]; 1000 nM, DMSO control AUC in same experiment: 29252",24500
same,area under confluence curve,"HCC2935 [3]; 1000 nM, DMSO control AUC in same experiment: 13875",10800
same,area under confluence curve,"HCC4006 [4]; 1000 nM, DMSO control AUC in same experiment: 16638",13600
same,area under confluence curve,"HCC827 [5]; 1000 nM, DMSO control AUC in same experiment: 27404",24900
same,area under confluence curve,"II-18 [6]; 1000 nM, DMSO control AUC in same experiment: 18482",11000
COc1cc(CCc2cc(NC(=O)c3ccc(N4CC(C)NC(C)C4)cc3)n[nH]2)cc(OC)c1 (stereo not given) + C=CC(=O)Nc1cc(Nc2nccc(-c3cn(C)c4ccccc34)n2)c(OC)cc1N(C)CCN(C)C [osimertinib],area under confluence curve,"H1975 [7]; dosing schedule: sequential, osimertinib-only DTP control AUC in same experiment: 12533",3690
same,area under confluence curve,"H1975 [7]; dosing schedule: upfront, osimertinib-only DTP control AUC in same experiment: 18969",17800
same,area under confluence curve,"HCC2279 [8]; dosing schedule: sequential, osimertinib-only DTP control AUC in same experiment: 20224",10100
same,area under confluence curve,"HCC2279 [8]; dosing schedule: upfront, osimertinib-only DTP control AUC in same experiment: 43517",18500
same,area under confluence curve,"HCC2935 [9]; dosing schedule: sequential, osimertinib-only DTP control AUC in same experiment: 9121",9140
same,area under confluence curve,"HCC2935 [9]; dosing schedule: upfront, osimertinib-only DTP control AUC in same experiment: 12748",11800
same,area under confluence curve,"HCC4006 [10]; dosing schedule: sequential, osimertinib-only DTP control AUC in same experiment: 22375",14900
same,area under confluence curve,"HCC4006 [10]; dosing schedule: upfront, osimertinib-only DTP control AUC in same experiment: 24440",8920
same,area under confluence curve,"HCC827 [11]; dosing schedule: sequential, osimertinib-only DTP control AUC in same experiment: 5666",3350
same,area under confluence curve,"HCC827 [11]; dosing schedule: upfront, osimertinib-only DTP control AUC in same experiment: 19044",7760
same,area under confluence curve,"II-18 [12]; dosing schedule: sequential, osimertinib-only DTP control AUC in same experiment: 7374",2610
same,area under confluence curve,"II-18 [12]; dosing schedule: upfront, osimertinib-only DTP control AUC in same experiment: 15065",11500
Cn1cc(CNCC2CCN(c3ncc(C(=O)NO)cn3)CC2)c2ccccc21 [Quisinostat],area under confluence curve,"H1975 [1]; 10 nM, DMSO control AUC in same experiment: 20657",8960
same,area under confluence curve,"HCC2279 [2]; 10 nM, DMSO control AUC in same experiment: 29252",18800
same,area under confluence curve,"HCC2935 [3]; 10 nM, DMSO control AUC in same experiment: 13875",8250
same,area under confluence curve,"HCC4006 [4]; 10 nM, DMSO control AUC in same experiment: 16638",11600
same,area under confluence curve,"HCC827 [5]; 10 nM, DMSO control AUC in same experiment: 27404",25100
same,area under confluence curve,"II-18 [6]; 10 nM, DMSO control AUC in same experiment: 7080",3280
Cn1cnc2c(F)c(Nc3ccc(Br)cc3Cl)c(C(=O)NOCCO)cc21 [Selumetinib],area under confluence curve,"H1975 [1]; 300 nM, DMSO control AUC in same experiment: 14522",17100
same,area under confluence curve,"HCC2279 [2]; 300 nM, DMSO control AUC in same experiment: 40085",37400
same,area under confluence curve,"HCC2935 [3]; 300 nM, DMSO control AUC in same experiment: 15413",17800
same,area under confluence curve,"HCC4006 [4]; 300 nM, DMSO control AUC in same experiment: 10921",11800
same,area under confluence curve,"HCC827 [5]; 300 nM, DMSO control AUC in same experiment: 48895",45800
same,area under confluence curve,"II-18 [6]; 300 nM, DMSO control AUC in same experiment: 18482",15300
